# Shown are actives, neighbours in structure and some others; about 7.9% of the full set was active somewhere.
# SW480 rereplic = DNA re-replication induction in SW480 cells | SW480 DNA re-replication, Hoechst DNA content imaging, 48 h | Potency, µM (highest dose often 46.1 µM), for inactives: top-dose re-replication activation, hits mostly activators | actives 1.8% (n = 340,000) | AID 624297; further: % of control where 0% means no effect; nearly all actives have a fitted effect of over 55% in size
#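 250 cells/well; 23 nL cpd via pin tool; 48 hr, 37 C, 5% CO2; Hoechst 40 min; imager read of total nuclear intensity, ex 405/em 500-530 nm.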
# MCF10A rereplic = induces DNA re-replication in MCF 10a normal breast cells; MCF 10A DNA re-replication, Hoechst nuclear intensity, 48 h; Potency, µM (doses to about 46.1 µM), inactives show top-dose activity, positive = re-replication, actives largely listed as activators; actives 2.9% (n = 350,000); AID 624296; further: % of control where 0% means no effect; nearly all actives have a fitted effect of over 50% in size
# KB-3-1 cytotox = KB-3-1 parental cell cytotoxicity. Potency, µM (top dose mostly 46.1 µM), actives largely listed as cytotoxic. KB-3-1 viability, CellTiter-Glo ATP luminescence, 72 h. actives 1.4% (n = 400,000); further: on the % scale 0 is the no-effect control and ±100 the full control effect; nearly all actives have a fitted effect of over 60% in size
#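 KB-3-1 parental drug-naive adenocarcinoma cells in DMEM/10% FBS, incubated 72 h at 37 C with pin-transferred compounds across a concentration series. Viability by CellTiter-Glo luminescence; concentration-response curves fitted after normalization.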
# KB-V1 cytotox = kills drug-selected multidrug resistant KB-V1 cells; KB-V1 MDR cells viability, CellTiter-Glo, 72 h; Potency, µM (series often up to 46.1 µM), actives largely listed as cytotoxic; actives 3.4% (n = 400,000); AID 1347076; further: on the % scale 0 is the no-effect control and ±100 the full control effect; nearly all actives have a fitted effect of over 60% in size
#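 qHTS viability screen in drug-selected KB-V1 MDR cells: 72 h compound treatment at 37 degrees C, ATP luminescence end point.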
# HT1080NT lethal = kills 2HG-producing HT-1080-NT fibrosarcoma cells; HT-1080-NT fibrosarcoma viability, CellTiter-Glo ATP luminescence, 48 h; Potency, µM (titrated, usually from 46.1 µM), for inactives: top-dose activity, negative = less viability, most hits filed as cytotoxic; actives 1.6% (n = 360,000); AID 686970;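 further: NT is the 2HG producing partner of a matched IDH1 knockdown line; 0% = DMSO-treated cells and -100% = media-only wells without cells; nearly all actives have a fitted effect of over 55% in size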
#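 Viability by CellTiter-Glo luminescence after 48 h compound exposure at 37C of HT-1080-NT cells (750/well, RPMI, 5% FBS). % activity scaled between DMSO wells and medium-only wells, then curve-fitted and categorized by curve class.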
# HT1080 IDH1KD tx = kills HT-1080 cells with IDH1 knockdown; HT-1080 IDH1 knockdown viability, ATP luminescence, 48 h; actives 2% (n = 360,000); Potency, µM (titrated, usually from 46.1 µM), for inactives: top-dose activity, negative = toxicity, usual class: cytotoxic; AID 686971;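 further: 0% = DMSO wells and -100% = cell-free medium wells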
#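 HT-1080-IDH1KD cells (IDH1 knocked down), 750/well in RPMI with 5% FBS, treated with compound 48 h at 37 degrees C. Viability by CellTiter-Glo luminescence, normalised to DMSO and no-cell wells; concentration-response curves classed.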
# Starred values were filed as active, the others as inactive; i = inactive; ? = inconclusive; nt = not tested or not shown; [ ] = another dose, or the depositor's remark. The call rests on the fitted dose curve; in most records, active means well fitted curve in the direction sought with a large enough effect; inconclusive means small, poorly fitted or top-dose-only effect, or another doubt; inactive means no such curve, though single readings can be large; an effect the other way counts as inactive or inconclusive. Potency means the concentration at half of the fitted maximal effect.
SMILES,SW480 rereplic,MCF10A rereplic,KB-3-1 cytotox,KB-V1 cytotox,HT1080NT lethal,HT1080 IDH1KD tx
Cc1ccc(C(=O)N/C(=C\c2ccc(-c3ccc(Cl)cc3)o2)C(=O)NCCCN(C)C)cc1,18.4µM*,?,?,i,29.1µM*,13µM*
COc1ccc(C(CCNCc2ccc(N(C)C)cc2)C(C)C)cc1 (stereo not given),?,?,i,16.4µM*,18.4µM*,?
Cc1ccc(NNC(=O)c2cc(C(C)(C)C)nn2Cc2ccccc2)cc1,-9.8%,?,11.6µM*,i,-7.7%,-10.5%
CCCc1cc(NCCOCCO)n2c(nc3ccccc32)c1C#N,nt,nt,i,i,-7.9%,-7.1%
CN(CCOc1ccc(Cl)cc1)C(=O)c1cc(-c2ccco2)nc2ccccc12,-27.8%,?,i,16.4µM*,-4.9%,-14.2%
CCOC(=O)c1c(C)nc2sc3c(=O)n(-c4ccc(C(C)=O)cc4)cnc3c2c1-c1ccc(OC)cc1,-8.1%,-4.6%,i,i,12.3%,15.7%
CC1CCN(C(=O)Cn2ncc3c4ccccc4n(Cc4ccc(Cl)cc4)c3c2=O)CC1,nt,nt,i,i,nt,nt
Cc1ccccc1NS(=O)(=O)c1ccc(C(=O)NCC(c2ccco2)N(C)C)cc1 (stereo not given),1.8%,?,i,14.6µM*,-5.0%,-10.4%
CCOc1ccc(S(=O)(=O)N2CCC(c3ccncc3)CC2)cc1,nt,nt,i,i,nt,nt
O=C(NCC(c1ccco1)N1CCCC1)c1cccc(S(=O)(=O)Nc2ccc(Br)cc2)c1 (stereo not given),9.0%,?,nt,nt,-3.1%,0.3%
CCCc1cc(NCCCN2CCOCC2)n2c(nc3ccccc32)c1C#N,1.8%[9.22 µM],20.6µM*,i,i,4.7%,5.5%
Cc1ccc(Cc2c(C)nn(-c3nc(C)c(C(=O)N4CCCCC4C)s3)c2C)cc1 (stereo not given),nt,nt,i,i,nt,nt
Clc1cc(Br)ccc1OCCCNCc1ccccc1,?,?,?,?,23.1µM*,?
COCCNC(=O)C1(C)CCCN(CCC(=O)c2ccc(Br)cc2)C1 (stereo not given),nt,nt,i,i,?,?
Cc1cccn2c(=O)c3cc(C(=O)NC4CCCCC4)c(=N)n(Cc4ccc(F)cc4)c3nc12,1.3µM*,?,i,i,-3.4%,-8.3%
CCSc1nc2ccccc2n1C(=O)/C=C/c1ccc(OC)c(OC)c1,5.8µM*,4.11µM*,?,?,8.2µM*,5.8µM*
Cc1cc(C)cc(C(=O)N2CCN(Cc3ccc4c(c3)OCO4)CC2)c1,?,0.7%,i,i,-13.6%,-15.7%
CCN(CC)C(=O)c1cccc(-c2csc(C(C)(O)c3cccc(OC)c3)n2)c1 (stereo not given),nt,nt,i,i,-4.5%,?
Cc1ccc(-c2nc(P(=O)(c3ccccc3)c3ccccc3)c(N3CCOCC3)o2)cc1,26.6%,?,i,i,-6.3%,-12.9%
CCOC(=O)c1cc(S(=O)(=O)N2CCc3ccccc32)cn1C,-1.4%,5.0%,i,i,-0.3%,0.0%
COc1cccc(-c2ccc(NC(=O)C3CCCN(CCCn4nc(C)cc4C)C3)cc2)c1 (stereo not given),20.6µM*,?,?,i,?,?
CC1CCN(C(=O)c2c(NC(=O)c3ccccc3F)sc3c2CCC(C(C)(C)C)C3)CC1 (stereo not given),nt,nt,i,i,nt,nt
CC(=O)c1cccc(NC(=O)C(Cc2ccccc2)NS(=O)(=O)c2ccc(Br)s2)c1 (stereo not given),nt,nt,i,i,nt,nt
O=C(N/N=C/c1cccc2nccnc12)c1ccncc1,?,9.8%,i,i,-22.8%,?
CCc1ccc(CNC(=O)C(CC)n2nc(C)c3c(C)n(-c4ccccc4)nc3c2=O)cc1 (stereo not given),nt,nt,i,i,nt,nt
O=C(/C=C/c1ccc(F)cc1)c1ccccc1Br,nt,?,23.1µM*,?,-18.4%,?
